We go through 40 compounds from PubChem BioAssay (NCATS).

Molecules are shown by their SMILES. Results filed as inconclusive are left out. Entries that show only a call come without a potency. The source made the active and inactive calls. The call rests on the fitted dose curve; in most records, active means well fitted inhibition curve with a large enough effect; inconclusive means small, poorly fitted or top-dose-only effect; inactive means flat fitted curve, though single readings scatter. *1 amine or outer side, *2 acyl side, *3 side chain or, on linkers, in order; H or OH if unused. Where a SMILES comes first, the peptide text is derived from it. [ ]: non-standard residue; d: D form. ξ: configuration not given here. X5 = CC(CC(O[*:1])C(=O)[*:2])C(=O)O; ξLac(3-iPr) = CC(C)CC(O)C(=O)O; NMeV = CN[CH](C(=O)O)C(C)C; NMeA = CN[CH](C)C(=O)O; βAla = NCCC(=O)O
Potency means the concentration at half of the fitted maximal effect.

This assay can be described thus: P-glycoprotein substrates identified in KB-8-5-11 adenocarcinoma cell line, qHTS therapeutic library screen (AID 1346987). Further: nearly all actives have a fitted effect of over 65% in size. The note with it: KB-8-5-11 (P-gp overexpressing) viability, CellTiter-Glo, 72 h; series mostly up to 44.5 µM. From the text:
The ATP-binding cassette transporters P-glycoprotein (P-gp) is known to limit brain penetration of many chemotherapy drugs. […] As such, we developed a high-throughput screen (HTS) to identify substrates of P-gp from a series of chemical libraries including the National Center for Advancing Translational Sciences Pharmaceutical Collection NPC, 2,816 compounds), testing a total of 10,804 compounds, most of which have known mechanisms of action. We used the CellTiter-Glo viability assay to test library compounds against the parental KB-3-1 human cervical adenocarcinoma cell line and the colchicine-selected sub-line KB-8-5-11 that over-expresses P-gp. KB-8-5-11 cells were also tested in the presence of a P-gp inhibitor (tariquidar) to assess reversability of transporter-mediated resistance. Of the tested compounds, a total of 90 P-gp substrates were identified including 55 newly identified P-gp substrates. Substrates were confirmed using an orthogonal killing assay against HEK-293 cells transfected with P-gp. As exemplars, we confirmed that […] (cyclin-dependent kinase inhibitor); AT9283, (Janus kinase 2/3 inhibitor); ispinesib (kinesin spindle protein inhibitor); gedatolisib (PKI-587, phosphoinositide 3-kinase/mammalian target of rampamycin inhibitor); GSK-690693 (AKT inhibitor); and KW-2478 (heat shock protein 90 inhibitor) were substrates , and direct ATPase stimulation was assessed. ABCG2 was also found to confer high levels of resistance to AT9283, GSK-690693 and gedatolisib, while ispinesib, AT7519 and KW-2478 were weaker substrates.
The HeLa derivative cell line, KB-3-1, and its colchicine-selected, P-gp-overexpressing subline, KB-8-5-11 were maintained in DMEM with 10% FCS and Pen/Strep with glutamine at 37 degree C in 5% CO2. For KB-8-5-11 cells, colchicine was added to the medium at a concentration of 100 ng/mL. HEK-293 cells transfected with empty vector (pcDNA) or vector containing human ABCB1 (MDR-19) or ABCG2 (R-5) have been described previously (Robey, Lin, Qiu, Chan & Bates, 2011) and were maintained in EMEM supplemented with 10% FCS, Pen/Strep and glutamine with 2 mg/ml G418 to select for the expression of the transporter. Cultures were confirmed to be free of mycoplasma infection using the MycoAlert Mycoplasma Detection Kit (Lonza, Walkersville, MD). For the screen, assay medium was identical to culture medium except for KB-8-5-11 where colchicine was excluded from the medium.
All cell lines were plated into 1536-well plates at 500 cells/well in 5 uL media. Compounds were then pinned in dose-response using a 1536-head pin tool (Kalypsis, San Diego, CA) and plates were incubated at 37 degree C in 5% CO2 for an additional 72 h. CellTiter-Glo reagent (Promega) was dispensed into the wells, incubated for 5 min and luminescence was read on a ViewLux instrument (Perkin-Elmer). Cytotoxic compounds were defined as those that yielded a curve class of -1.1, -1.2, -2.1, -2.2, -2.3, or -2.4, a maximum response of >50% and an AC50 of < 10 uM. Cherry-picked hits from screening analysis were tested with both the KB pair of cell lines, and the pcDNA (empty vector control) and MDR-19 (P-gp overexpressing) pair were tested, in the absence and presence of tariquidar.
Background: qHTS replaces the single test concentration by a dilution series.
Consider `OCc1nnc2n1-c1ccc(Cl)cc1C(c1ccccc1Cl)=NC2`, for which the Potency result is “inactive”.
As for `CCC(C)C1NC(=O)C2CCCN2C(=O)C(CC(C)C(=O)O)OC(=O)CCNC(=O)C(C)N(C)C(=O)C(C(C)C)N(C)C1=O` (stereo not given) (cyclo([X5]PI[NMeV][NMeA][βAla]); configuration not given here), the Potency result is “inactive”.
The figure for `CC(=O)OC[C@]12C[C@H](OC(=O)CC(C)C)C(C)=C[C@H]1O[C@@H]1[C@H](O)C[C@@]2(C)[C@]12CO2` is 709 nM (active); for `CC[C@H]1C2CC3[C@@H]4N(C)c5ccccc5[C@]45C[C@@H]([C@H]2[C@H]5O)N3[C@H]1O` it is “inactive”; for `CCOc1cc(C=O)ccc1O` it is “inactive”.
Regarding `CC[C@@H]1C[C@H]2CC[C@H](O2)[C@H](C)C(=O)O[C@@H](C)C[C@@H]2CC[C@@H](O2)[C@@H](C)C(=O)O[C@H](C)C[C@H]2CC[C@H](O2)[C@H](C)C(=O)O[C@@H](C)C[C@@H]2CC[C@@H](O2)[C@@H](C)C(=O)O1`, the Potency was 1220 nM (active).
The entry for `CC1(C)C(=O)N(c2ccc(C#N)c(C(F)(F)F)c2)C(=O)N1CCCCO` is “inactive”; for `C[C@@H]1[C@H]2Cc3ccc(O)cc3[C@]1(C)CCN2C` it is “inactive”.
`C[C@]12CC[C@H](O)CC1=CC[C@@H]1C2CC[C@]2(C)[C@@H](C3=CC(=O)OC3)CC[C@]12O` (stereo not given in full): the Potency was 10100 nM (active).
On to `C=C(C)[C@@]12O[C@@H]1[C@@]1(C)C(=C[C@H]2O)CC[C@@H](O)[C@@H]1C`, for which the Potency result was “inactive”.
As for `COCC(C(=O)OC1CC2CCC(C1)N2C)c1ccccc1` (stereo not given), the Potency entry was “inactive”.
Consider `C[C@]12CC[C@H]3[C@@H](CCC4=C/C(=N/OCC(=O)O)CC[C@@]43C)[C@@H]1CC[C@@H]2O`, for which the Potency result is “inactive”.
For the compound `CC1(C)C(=O)N(c2ccc(C#N)c(C(F)(F)F)c2)C(=S)N1c1ccc(C(N)=O)c(F)c1`, the Potency result is “inactive”.
With `C/C=C(\C)C(=O)O[C@@H]1[C@@H](C)[C@]2(O)C3C=C(C)C(=O)[C@@]3(O)CC(CO)=C[C@H]2C2C(C)(C)[C@@]21OC(=O)C(C)CC` (stereo not given in full), the Potency entry was “inactive”.
As to `CO[C@H]1C[C@H](O[C@H]2CC[C@]3(C=O)[C@H]4CC[C@]5(C)[C@@H](C6=CC(=O)OC6)CC[C@]5(O)[C@@H]4CC[C@]3(O)C2)O[C@H](C)[C@H]1O`, the Potency was 126 nM (active).
Consider `CO[C@H]1[C@H](O)[C@H](O[C@H]2CC[C@]3(C=O)C4CC[C@]5(C)[C@H](C6=CC(=O)OC6)CC[C@]5(O)C4CC[C@@H]3C2)O[C@@H](C)[C@@H]1O` (stereo not given in full), for which the Potency was 25.2 nM (active).
Under `CN[C@@H]1C[C@H]2O[C@@](C)([C@@H]1OC)n1c3ccccc3c3c4c(c5c6ccccc6n2c5c31)C(=O)NC4` stands 58 nM (active); under `O.O.O.O=C([O-])C(O)C(O)C(=O)[O-].O=C([O-])C(O)C(O)C(=O)[O-].[K+].[K+].[Sb].[Sb]` (stereo not given), 8200 nM (active).
Regarding `NC(=O)c1ncn2c1CN=C(c1ccccc1Br)c1cc(F)ccc1-2`, the Potency entry is “inactive”.
In the case of `O=C(C[C@@H]1NCCC[C@H]1O)Cn1cnc2ccccc2c1=O`, the Potency is 259 nM (active).
`CCc1cc(OC)c(C[C@@H](C)N)cc1OC`: the Potency entry is “inactive”.
`C#CCO[C@H]1CN2CCC1CC2`: the Potency result is “inactive”.
Under `CN(Cc1cccc(-c2ccncc2)c1)C(=O)Oc1ccc(-c2ccc(C(N)=O)cc2)cc1` stands “inactive”; under `CC(C)[C@H](NC(=O)c1nn(Cc2ccc(F)cc2)c2ccccc12)C(N)=O`, “inactive”; under `CCC(C)C1NC(=O)C2CCCN2C(=O)C(CC(C)C)OC(=O)CCNC(=O)C(C)N(C)C(=O)C(C(C)C)N(C)C1=O` (stereo not given) (cyclo([ξLac(3-iPr)]PI[NMeV][NMeA][βAla]); configuration not given here), “inactive”.
Regarding `C[C@]12CC[C@H](O)C[C@H]1CC[C@@H]1[C@@H]2[C@H](O)C[C@]2(C)[C@@H](c3ccc(=O)oc3)CC[C@]12O`, the Potency was 51.7 nM (active).
Under `O=Cc1ccccc1` stands “inactive”; under `C=CCN1CC[C@]23c4c5ccc(O)c4O[C@H]2[C@@H](O)CC[C@@]3(O)[C@H]1C5`, “inactive”; under `CC(C)(O)/C=C/C(=O)[C@](C)(O)[C@H]1[C@H](O)C[C@@]2(C)[C@@H]3CC=C4[C@@H](C=C(O)C(=O)C4(C)C)[C@]3(C)C(=O)C[C@]12C`, 237 nM (active).
As for `CCCCN1[C@@H]2CC[C@H]1CC(OC(c1ccc(F)cc1)c1ccc(F)cc1)C2` (stereo not given in full), the Potency was 18400 nM (active).
As for `CN1CCN=C(c2ccccc2)c2cc(Cl)ccc21`, the Potency entry was “inactive”.
Turning to `C=CC(C)(C)C12C=C(O)C(=O)N3/C(=C\c4cnc[nH]4)C(=O)NC31N(OC)c1ccccc12` (stereo not given), the Potency was 7960 nM (active).
Consider `CO[C@@H]1[C@H](O)[C@@H](O[C@@H]2C[C@H]3CC[C@@H]4C(CC[C@]5(C)[C@@H](C6=CC(=O)OC6)CC[C@]45O)[C@@]3(C)[C@H](O)C2)O[C@H](C)[C@@H]1O` (stereo not given in full), for which the Potency is 252 nM (active).
For the compound `CCCCNC(C)(C)[P+](=O)O`, the Potency result was “inactive”.
For the compound `CC1=C[C@H]2O[C@@H]3C[C@H]4OC(=O)/C=C/C=C/C(=O)OCC/C(C)=C/C(=O)OC[C@@]2(CC1)[C@]4(C)[C@]31CO1`, the Potency was 17.8 nM (active).
Turning to `O=C1CN=C(c2cccc(Br)c2)c2oc3ccccc3c2N1`, the Potency was 14600 nM (active).
As for `O=C(NCCCNc1nc(Nc2ccc(N3CCOCC3)cc2)ncc1C1CC1)C1CCC1`, the Potency was 11600 nM (active).
For the compound `COc1ccc2c(c1)c(CCN(C)C)cn2S(=O)(=O)c1ccccc1`, the Potency result is “inactive”.
`COCC1OC(=O)c2coc3c2C1(C)C1=C(C3=O)C2CCC(=O)C2(C)CC1OC(C)=O` (stereo not given): the Potency was 6510 nM (active).
The entry for `Clc1ccc([C@@H]2C[C@H]3CC[C@@H]2N3)cn1` is “inactive”.
